Results: PubChem BioAssay (Tox21)
Inconclusive results are not listed. Entries that show only a call come without a potency. Calls of active or inactive are those of the source. The call rests on the fitted dose curve; in most records, active means well fitted activation curve with a large enough effect in the repeat runs; inconclusive means weak or mixed curves; inactive means flat fitted curve, though single readings scatter.

Assay: A CellTox Green Cytotoxicity Assay to monitor cytotoxicity in HEK293 cells - 8 hour (AID 1224884); further: nearly all actives have a fitted effect of over 35% in size
Details: CellTox Green fluorescence; series mostly up to 76.8 µM
How it was run: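 Each value comes from one timepoint of a single continuous run in which HEK293 cells with CellTox Green were exposed to compound for up to 40 h at 37 C, dye fluorescence rising with cell death.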

SMILES | Potency
CCCC(=O)OCc1ccccc1 | inactive
CCCCCCCCC(=O)OCC(C)OC(=O)CCCCCCCC (centres undefined) | inactive
CC[C@H](NC(C)C)[C@H](O)c1ccc(O)c2[nH]c(=O)ccc12 | inactive
O=C(O)c1ccncc1 | inactive
CCCCCCCCOCCCN | inactive
COc1cc(CNC(=O)CCCC/C=C/C(C)C)ccc1O | inactive
C[C@H]1C[C@H]2[C@@H]3CCC4=CC(=O)C=C[C@]4(C)[C@@]3(F)[C@@H](O)C[C@]2(C)[C@@]1(O)C(=O)COP(=O)(O)O | inactive
CC(C)(C)N | inactive
CNc1ccccc1 | inactive
C=Cc1ccc(C=C)cc1 | inactive
C/C=C1\[C@H]2C=C(C)C[C@]1(N)c1ccc(=O)[nH]c1C2 | inactive
O=C1OC(=O)C2CC=CCC12 (centres undefined) | inactive
CC1(C)C(=O)NC(=O)N1CO | inactive
Nc1ccc(C(=O)Oc2ccccc2)c(O)c1 | inactive
COC(=O)/C=C/C(C)=C\C=C\C(C)=C\C=C\C=C(C)\C=C\C=C(C)\C=C\C(=O)O | inactive
O=c1[nH]nc(-c2ccc([N+](=O)[O-])o2)o1 | inactive
C/C(=C(\CCO)SS/C(CCO)=C(\C)N(C=O)Cc1cnc(C)nc1N)N(C=O)Cc1cnc(C)nc1N | inactive
O=[N+]([O-])c1cccc(I)c1 | inactive
CC(=O)Nc1ccccc1O | inactive
CC1(COc2ccc(CC3SC(=O)NC3=O)cc2)CCCCC1 (centres undefined) | inactive

SMILES | Potency
CC(=O)c1ccc(Cl)c(Cl)c1Cl | inactive
CC(=O)Oc1cccc2c1C(=O)c1c(OC(C)=O)cc(C(=O)O)cc1C2=O | inactive
CC1=C(C)C(=O)C(C(CCCCCC(=O)O)c2ccccc2)=C(C)C1=O (centres undefined) | inactive
CO[C@@H]1COCC[C@@H]1N[C@@H]1CC[C@@](C(=O)N2CCc3ncc(C(F)(F)F)cc3C2)(C(C)C)C1 | inactive
O=C(NC1CCN(CCc2c[nH]c3ccccc23)CC1)c1ccccc1 | inactive
N#CCCCC(C#N)CCC#N (centres undefined) | inactive
C(/C=C/C=C/Nc1ccccc1)=Nc1ccccc1 | inactive
CCC(C)C1N=C(C)C(C)S1 (centres undefined) | inactive
Cc1cc(C)n(CO)n1 | inactive
CCOc1ccccc1O | inactive
CCC1=C(C)CN(C(=O)NCCc2ccc(S(=O)(=O)NC(=O)NC3CCC(C)CC3)cc2)C1=O (centres undefined) | inactive
O=C1c2ccccc2C(=O)c2c1ccc(O)c2O | inactive
CC(C)C/C=C(\C=O)c1ccccc1 | inactive
CC(C)=CCC[C@H](C)CCO | inactive
Cc1ccc(NC=O)c(C)c1 | inactive
NC(=O)c1cc[n+](CC2=C(C(=O)[O-])N3C(=O)[C@@H](NC(=O)Cc4cccs4)[C@H]3SC2)cc1 | inactive
[O-][n+]1ccc(Cl)cc1 | inactive
COc1ccc(/C=C/S(=O)(=O)NC(=O)c2ccc(C)cc2Cl)cc1 | inactive
CCC(C(=O)O)c1ccc(N2Cc3ccccc3C2=O)cc1 (centres undefined) | inactive
